Assay outcomes from PubChem.
SKKanGAS inh: SKKanGAS growth inhibition | S. pyogenes SKKanGAS, kanamycin growth, BacTiter-Glo, 6 h | inhibition, % at 7.5 µM | 300,000 tested, 1.3% active;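 active means mean replicate score, as percent of positive control median, at least 50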;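 further: strain carries kanamycin resistance gene driven by streptokinase promoter and grows in 40 µg/ml kanamycin; loss of luminescence reflects streptokinase promoter inhibition or plain growth inhibition; 0% = median of DMSO wells and 100% = positive control at its reference dose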
tim10-1 inh: inhibits growth of tim10-1 mutant yeast; 330,000 tested, 2.2% active; AID 463190; inhibition, % at 20 µM; S. cerevisiae tim10-1 ts strain growth, BacTiter-Glo, 24 h;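 active means inhibition of at least 40%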;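 further: mutant grown at 25 °C; 0% = DMSO wells with yeast and 100% = wells holding no yeast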
NALP3 yeast inh: inhibitors of NALP3 inflammasome in yeast; Yeast reconstituted NLRP3/ASC/caspase-1, beta-gal luminescence, 24 h; 330,000 tested, 0.39% active; inhibition, % at 10 µM;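 active means inhibition of 50% or more; inactive means inhibition below 50%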;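 further: plate controls were induced DMSO wells for no effect and uninduced yeast grown without galactose for full effect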
PfHsp90 set2: reduces growth (ATP signal) of yeast expressing P. falciparum Hsp90 | S. cerevisiae expressing PfHsp90, BacTiter-Glo ATP, 48 h; yeast lacking PDR1 and PDR3 efflux regulators | inhibition, % at 9.4 µM | 310,000 tested, 0.32% active | AID 504621;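 active means every replicate shows inhibition above about 80%, whatever the replicate mean, limit read from the data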;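 further: 0% = DMSO neutral controls and 100% = 20 µM radicicol positive controls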
tim23-1 inh: growth inhibitors of tim23-1 mutant yeast; S. cerevisiae tim23-1 growth, BacTiter-Glo luminescence, 24 h; inhibition, % at 20 µM; 330,000 tested, 1.3% active;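 active means growth inhibition of the mutant yeast at or above 50%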;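 further: temperature-sensitive mutant grown at 25 °C; plate controls were DMSO-treated mutant yeast for no effect and medium wells lacking yeast for full effect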
TIM10 inh: TIM10 yeast growth inhibition; S. cerevisiae TIM10 strain growth, BacTiter-Glo luminescence, 24 h; inhibition, % at 10 µM; 330,000 tested, 1.4% active;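 active means inhibition of 40% or more at the single tested concentration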;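 further: wild-type TIM10 isogenic control strain grown at permissive 25 °C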
tim10-1 conf: tim10-1 yeast growth inhibition, confirmed | shares compounds with tim10-1 inh | S. cerevisiae tim10-1 ts strain growth, BacTiter-Glo, 24 h | inhibition, % at 20 µM | 7,400 tested, 56% active;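 active means inhibition of yeast growth at or above a set limit in either of two repeat tests at 20 µM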;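 further: tim10-1 mutant grown at permissive 25 °C to find synthetic lethal compounds; 0% = DMSO yeast wells and 100% = medium wells without yeast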
tim10 confirm: TIM10 yeast growth inhibition, confirmed | shares compounds with TIM10 inh | S. cerevisiae tim10 strain growth, BacTiter-Glo luminescence, 24 h | inhibition, % at 10 µM | 4,600 tested, 63% active | AID 463215;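 active means inhibition of yeast growth at or above a set limit in either of two replicates at 10 µM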;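 further: this counterscreen used the strain with wild-type TIM10; 0% = yeast with DMSO and 100% = medium wells lacking yeast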
The depositor's hits bear a star; . = no result shown. An excerpt weighted towards active compounds, which were near 4.6% of everything screened.

SMILES	SKKanGAS inh	tim10-1 inh	NALP3 yeast inh	PfHsp90 set2	tim23-1 inh	TIM10 inh	tim10-1 conf	tim10 confirm
N/C(Cc1ccc(Cl)cc1Cl)=N\OC(=O)c1cccs1	-0.7	73.1*	16.7	82.9*	34.4	85.7*	37.3*	85.9*
Cc1cc(C)c(S(=O)(=O)N(CC(=O)N2CCCC2)C2CCCCC2)c(C)c1	15.9	40.0*	-0.6	.	48.3	43.3*	23.2	13.8
COc1ccc2[nH]cc(CCNC(=O)c3ccc4ccccc4n3)c2c1	-4.6	-29.7	22.9	-0.2	29.7	-10.1	.	.
CCCC1CCc2[nH]nc(C(=O)NN)c2C1 (stereo not drawn)	.	3.0	7.4	20.3	25.8	-16.4	.	.
O=C(c1ccc([N+](=O)[O-])s1)N1CCN(c2ccccn2)CC1	6.1	49.2*	4.4	-4.4	45.8	43.9*	47.8*	43.5*
C(=N\Nc1nc(Nc2ccccc2)nc(N2CCCCC2)n1)/c1ccco1	81.3*	49.8*	19.7	.	46.7	48.1*	31.2	37.3*
CN(C(=O)COC(=O)c1ccc2c(c1)OCCO2)c1ccccc1	-0.1	44.1*	2.8	9.0	47.9	49.8*	47.5*	43.0*
O=C(NCCCN1CCCC1=O)c1cccc(S(=O)(=O)N2CCCCC2)c1	.	-3.3	-2.4	13.2	-15.5	-0.6	.	.
O=C(NCCCN1CCOCC1)c1nn(-c2ccccc2)c(=O)c2ccccc12	16.5	11.9	15.5	8.4	7.2	-1.3	.	.
CC(C)(C)c1ccccc1NC(=S)NC1CCCCC1	-0.7	43.3*	28.0	-11.6	36.9	44.6*	20.4	32.3*
CC(C)N(Cc1ccccc1)C(=O)CN1C(=O)NC2(CCCC2)C1=O	.	1.7	19.4	-4.4	-6.6	7.2	.	.
CCCCc1cc(=O)oc2cc(C)cc(OCC(=O)NC(Cc3ccc(Cl)cc3)C(=O)O)c12 (stereo not drawn)	10.2	4.3	8.1	6.8	1.7	-2.3	.	.
COc1cccc(C(C(=O)NC(C)(C)C)N(C(=O)CCC(=O)Nc2cc(C)on2)c2ccc3c(c2)OCCO3)c1OC (stereo not drawn)	-0.6	1.8	1.1	-35.6	8.7	2.8	.	.
N#Cc1ccc(-c2nc3ccc(Br)cc3c(=O)n2O)cc1	4.9	5.1	38.6	-3.9	47.8	11.2	.	.
CCOC(=O)N1CCC2(CC1)C(C(=O)C13CC4CC(CC(C4)C1)C3)C2(C#N)C#N (stereo not drawn)	4.0	54.5*	-1.2	29.3	43.2	63.4*	54.0*	44.6*
CCN(CC)CCNC(=O)c1cc2c(s1)-c1ccccc1SC2	-8.6	-56.4	10.5	-3.3	-1.3	8.5	.	.
O=C(Nc1ccc(Cl)cn1)c1ccc2ccccc2n1	0.8	8.3	-8.0	-3.9	14.6	17.5	.	.
Cc1sc(NC(=O)C2=COCCO2)nc1-c1ccc(Cl)cc1	4.7	9.5	34.6	.	7.1	2.2	.	.
O=C(COC(=O)C1CCC1)NCc1ccc(F)cc1	2.7	6.3	4.3	.	7.9	3.3	.	.
NC(=O)c1ccc(NC(=O)C2CCCC2)cc1	-2.3	-0.8	9.4	-21.5	17.0	1.8	.	.
Cc1ccc(C(=O)N(C)c2nnc(-c3ccncc3)s2)cc1	4.5	-15.8	41.6	13.6	36.5	-3.5	.	.
CCOC(=O)c1ccc(N2C(=O)CC(Sc3nnc(C)s3)C2=O)cc1 (stereo not drawn)	0.8	54.6*	28.2	-30.9	38.0	64.5*	77.7*	60.4*
O=C(c1ccc([N+](=O)[O-])s1)N1CCN(c2ccccc2)CC1	4.5	52.6*	11.7	3.4	31.4	60.1*	47.2*	49.6*
CCC(=O)Nc1nc(C)c(-c2csc(Nc3ccccn3)n2)s1	14.9	40.5*	0.8	5.8	35.4	41.9*	29.6	47.0*
N#Cc1c(Cl)c(Cl)c2nnc(-c3ccc(Br)cc3)n2c1Cl	13.2	45.7*	6.0	.	42.0	58.2*	28.5	14.9
SMILES	SKKanGAS inh	tim10-1 inh	NALP3 yeast inh	PfHsp90 set2	tim23-1 inh	TIM10 inh	tim10-1 conf	tim10 confirm
CCCc1c(C(=O)N/N=C/c2ccc(OCc3ccccc3)c(OC)c2)nnn1-c1nonc1N	13.2	2.1	5.4	-6.2	-10.8	-24.9	.	.
Cc1ccc(NC(=O)c2ccc3ccccc3n2)nc1	-6.0	52.1*	-1.8	9.6	43.3	70.2*	36.0*	74.4*
O=C(NCCc1ccncc1)c1ccc2nc(Cc3cccc(Cl)c3)oc2c1	-1.7	23.0	2.7	21.4	24.6	11.4	.	.
CCOc1ncccc1C(=O)NNC(=O)c1ccc(NS(=O)(=O)c2cccs2)cc1	5.5	16.2	0.3	-25.0	10.4	10.3	.	.
O=C(O)c1cc(S(=O)(=O)Nc2ccc3cn[nH]c3c2)ccc1Cl	.	7.1	10.3	6.6	13.1	-1.9	.	.
Cc1cc(C)c(S(=O)(=O)ON2C(=O)c3ccccc3C2=O)cc1C	22.8	70.5*	26.4	3.1	13.8	44.7*	60.2*	73.6*
COc1cccc(-c2noc(C3CCCN(C(=O)Cc4ccccc4)C3)n2)c1 (stereo not drawn)	-17.3	40.0*	-66.2	4.6	38.9	40.8*	35.5*	24.0
CC(C)COc1cccc(C(=O)NC(=S)NCc2cccnc2)c1	-11.5	47.4*	7.2	0.5	38.5	43.4*	20.9	-19.0
CCC(C)(C(=O)NC1CCCC1)N(C(=O)CNC(=O)c1ccccc1)c1c(C)n(C)n(-c2ccccc2)c1=O (stereo not drawn)	-4.2	1.7	21.1	-29.2	12.7	6.8	.	.
C=CCn1c(SCc2c(F)cccc2Cl)nnc1-c1ccco1	1.0	41.0*	8.8	-2.9	45.5	50.6*	37.0*	23.2
COc1ccc(S(=O)(=O)N2CCCCCC2)cc1	3.9	32.7	-11.4	-2.2	25.8	24.7	.	.
CCN(CC)S(=O)(=O)c1ccc(N(C)Cc2cccnc2)nc1	0.7	9.0	8.3	9.8	15.5	-7.1	.	.
CCCN1CCN(S(=O)(=O)c2ccc3c(c2)NC(=O)C(C)S3)CC1 (stereo not drawn)	2.0	-10.9	9.8	-14.7	-4.4	1.2	.	.
Cc1nnc(-c2cccc(Br)c2)c2cn(-c3ccccc3Cl)nc12	-8.7	51.0*	-14.2	0.9	41.7	51.4*	39.2*	49.9*
CCc1ccc(C(=O)CN(C#N)c2nc(C)cc(C)n2)cc1	14.4	41.9*	8.8	8.5	35.0	48.3*	15.1	-35.5
Cc1ncc(CO)c(/C=N/NC(=O)c2ccc(Br)cc2)c1O	3.1	20.4	10.6	.	2.3	11.1	.	.
Cc1ccc(C)c(NC(=S)NCc2ccc3[nH]c4c(c3c2)CCCC4)c1	11.0	44.8*	22.8	12.6	42.6	42.9*	34.5*	40.0*
